Source: PubChem (National Center for Advancing Translational Sciences (NCATS))
S2 tox: viability counter-screen for ATXN expression inhibitors. S2 cells (HEK-293 line with an ATXN2-luciferase reporter) viability, CellTiter-Fluor protease fluorescence, 24 h. Potency, µM (top dose mostly 56.7 µM), usual class: cytotoxic. hit rate 0.49% among 400,000. AID 651635; also: nearly all actives have a fitted effect of over 40% in size
TGFb inhibitor: TGF-b pathway inhibition. HepG2 CAGA-GFP TGF-b/SMAD3 reporter, GFP fluorescence, 18 h; TGF-beta stimulated, 500 pg/mL final. Potency, µM (highest dose often 46.1 µM), most hits filed as inhibitors. hit rate 1.2% among 410,000. AID 588855; also: nearly all actives have a fitted effect of over 65% in size
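Read-out: total well GFP (ex488/em500-530) summed from mean per-cell fluorescence. Cells: HEPG2 CAGA-GFP, 1% FBS DMEM, 18 h at 37 degrees C with 500 pg/mL final TGF-beta. Unstimulated wells served as the full-inhibition control; stimulated DMSO wells = 0%.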
HepG2 viability: kills HepG2 cells in TGF-b inhibitor counter-screen. AID 588856. HepG2 CAGA-GFP viability, ATP luminescence, 18 h. Potency, µM (top dose mostly 46.1 µM), actives largely listed as cytotoxic. hit rate 0.76% among 410,000
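CellTiter-Glo luminescence gave cytotoxicity after 18 hours at 37 degrees C. The cells were HepG2 CAGA-GFP in 1% FBS DMEM, stimulated with 500 pg/mL TGF-beta after compound addition. %Activity was normalised to no-cell wells (complete cell-killing) and DMSO (no toxicity), and curves were fitted and classified.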
HT1080NT lethal: kills 2HG-producing HT-1080-NT fibrosarcoma cells | HT-1080-NT fibrosarcoma viability, CellTiter-Glo ATP luminescence, 48 h | Potency, µM (titrated, usually from 46.1 µM), actives largely listed as cytotoxic | hit rate 1.6% among 360,000;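 also: NT is the 2HG producing partner of a matched IDH1 knockdown line; nearly all actives have a fitted effect of over 55% in size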
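Compounds were tested in concentration-response format on HT-1080-NT cells for 48 hours at 37 degrees C. Cell viability came from CellTiter-Glo luminescence; curves were classified by r2, response magnitude and activity.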
ATXN2 expr inh: ATXN2 expression inhibition. hit rate 0.72% among 360,000. Potency, µM (series often up to 57 µM), hits mostly inhibitors. HEK-293 ATXN2-luciferase reporter, luminescence, 24 h; also: nearly all actives have a fitted effect of over 55% in size
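qHTS (up to 57 uM final) was run with 24 h compound exposure of reporter cells at 37 °C. Each well was multiplexed: SteadyGlo luminescence measured ATXN2-luciferase expression after a fluorogenic Gly-Phe-AFC viability readout (25 uM final).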
HT1080 IDH1KD tx: kills HT-1080 cells with IDH1 knockdown; HT-1080 IDH1 knockdown viability, ATP luminescence, 48 h; hit rate 2% among 360,000; Potency, µM (series often up to 46.1 µM), actives largely listed as cytotoxic
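IDH1KD HT-1080 cells, 750/well, RPMI + 5% FBS; compound pinned after 2 h settling; 48 h, 37 °C; CellTiter-Glo luminescence; % activity normalised to DMSO and no-cell wells; curves fitted, classed by r2 and efficacy.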
Hits are given with their value; . = inactive; ? = inconclusive; / = no result shown; [ ] = dose if it differs, or a comment. Sampled rows, rich in hits. Any-hit rate of the full collection: about 3.8%. Calls follow the shape of the dose curve; as a rule, active = well fitted curve in the direction sought with a large enough effect; inconclusive = small, poorly fitted or top-dose-only effect, or another doubt; inactive = no such curve, though single readings can be large; an effect the other way counts as inactive or inconclusive.

SMILES	S2 tox	TGFb inhibitor	HepG2 viability	HT1080NT lethal	ATXN2 expr inh	HT1080 IDH1KD tx
C=CCn1c(SCc2cc(C(C)=O)ccc2OCC)nc2ccccc2c1=O	?	?	.	?	.	2.3µM
CCn1cc(C(=O)NCc2ccc(C)cc2)c(=O)c2cc(S(=O)(=O)N3CCCCCC3)ccc21	.	.	.	/	.	/
COc1ccc(C(CNC(=O)c2ccc(-c3ccccc3)cc2)N(C)C)cc1OC (stereo not drawn)	.	.	.	18µM	.	21µM
Cc1cccc(-c2nnc(C3CCN(S(=O)(=O)c4cccc(Cl)c4)CC3)o2)c1	1.4µM	?	.	/	1.6µM	/
Cc1ccc(C(=O)NCCN2C3=NC[C@@H](Cc4ccccc4)N3C[C@H]2Cc2ccc(O)cc2)cc1Br	?	16µM	11µM	.	25µM	.
COc1cc(OC)c(OC)cc1/C=C/c1nc2ccccc2o1	/	.	.	/	/	/
CCOc1ccc(OCC)c(NC(=O)CCc2nc3cccnc3n2Cc2cccs2)c1	/	.	.	/	/	/
CC(=O)N[C@@H](CCC(=O)O)C(=O)O	.	/	/	/	.	/
CCC(C)(C)n1nnnc1C(c1cc2ccc(OC)cc2[nH]c1=O)N1CCc2ccccc21 (stereo not drawn)	?	?	.	?	.	11µM
COc1ccc(S(=O)(=O)NCc2ccccn2)cc1NC(=O)c1ccc(C)cc1	.	.	.	5.8µM	.	13µM
O=C(CC(c1ccccc1)c1ccccc1)Nc1ccc(Cl)cn1	.	.	.	?	.	15µM
O=C1c2ccccc2NC(c2ccc(-c3ccc(Br)cc3)o2)N1O (stereo not drawn)	?	?	.	7.9µM	?	11µM
Cc1ncc2c(c1CNC(=O)/C=C/c1cccs1)CCN(C(=O)C1CCCO1)C2 (stereo not drawn)	.	/	/	/	/	/
COc1ccc(NC(=O)CCc2nc3c(C)nn(-c4ccc(C)cc4)c3n(C)c2=O)c(OC)c1	.	.	.	/	.	/
COCC(=O)Nc1cc(C(=O)N2CCN(c3ccccc3)CC2C)c2c(c1)nc(-c1ccncc1)n2C (stereo not drawn)	.	/	/	/	/	/
COC(=O)C=C1CCC2C3CCC4=CC(=O)C(Br)CC4(C)C3C(=O)CC12C (stereo not drawn)	/	.	.	.	32µM	.
CNS(=O)(=O)c1cc(-c2nnc(Nc3cc(C)ccc3C)c3ccccc23)ccc1C	.	?	.	/	?	/
Clc1nccnc1N/N=C/c1ccc(Br)cc1	.	.	13µM	.	.	.
CCCN1C(=O)C(O)(CC(=O)c2ccc(C(C)C)cc2)c2ccccc21 (stereo not drawn)	/	/	.	/	/	/
CCc1cccc(NC(=O)c2cn3c4c(ccc(Cl)c4c2=O)OC(C)C3)c1 (stereo not drawn)	.	.	.	/	.	/
Cc1cc(C)cc(NC2=NCC(=O)N2Cc2ccccc2)c1	.	.	.	.	.	.
O=C(c1ccco1)N1CCN(c2ncnc3scc(-c4ccccc4)c23)CC1	.	.	.	7.3µM	.	10µM
COc1cc2c(NC3CCN(C)CC3)nc(N3CCCN(C)CC3)nc2cc1OCCCCCN(C)C	/	?	.	/	/	/
COC(=O)[C@@]12C[C@@H](CC(=O)N3CCN(C(=O)c4ccco4)CC3)C(=O)N(Cc3cccc4ccccc34)C1=CCC(C)(C)C2	/	/	/	?	/	21µM
Nc1[nH]n2c(=O)cc(-c3ccccc3)nc2c1N=Nc1ccccc1	32µM	.	.	?	?	?
O=C(CC(=O)Nc1cccc(F)c1)Nc1cccc(F)c1	.	.	.	.	.	.
Cc1ccc2cccc(NC(=O)c3cccc4c(Cl)cccc34)c2n1	.	.	.	/	.	/
COCCNC(=O)C1=C(N)C(C(=O)Nc2ccc(C)c(S(=O)(=O)N3CCCCC3)c2)SC1=Nc1ccc(C)cc1C (stereo not drawn)	.	?	.	12.6µM	.	?
CCSS(=O)(=O)c1cccc2cccnc12	.	?	.	33µM	?	?
